# Experimental data as given in PubChem BioAssay AID1508601 (ICCB-Longwood Screening Facility, Harvard Medical School, 2020).
# Several values for one entry are separate records, joined by “and”; a condition that tells them apart may be missing. Identical values can stand only once. About 85 (1%) of roughly 5,700 compounds were called active. No stated cut-off is given here; in the data, active means p53-positive nuclei above about 36% (passing the limit was not always enough); inactive means the rest. The entries come from a sample that favours actives as a whole.
# How the values were obtained:
# [1] = nuclear p53 accumulation, HPV+ cells – imaging, p53-positive nuclei imaging, 24 h, 48 h (AID 1508601); conditions: 24/48 h
# [2] = molecular target: Cellular tumor antigen p53 (Homo sapiens) (UniProt P04637); experiment: as above; conditions: 24/48 h, stronger effect = higher value
# Sequence of Cellular tumor antigen p53 (Homo sapiens) (P04637 whole entry, looked up): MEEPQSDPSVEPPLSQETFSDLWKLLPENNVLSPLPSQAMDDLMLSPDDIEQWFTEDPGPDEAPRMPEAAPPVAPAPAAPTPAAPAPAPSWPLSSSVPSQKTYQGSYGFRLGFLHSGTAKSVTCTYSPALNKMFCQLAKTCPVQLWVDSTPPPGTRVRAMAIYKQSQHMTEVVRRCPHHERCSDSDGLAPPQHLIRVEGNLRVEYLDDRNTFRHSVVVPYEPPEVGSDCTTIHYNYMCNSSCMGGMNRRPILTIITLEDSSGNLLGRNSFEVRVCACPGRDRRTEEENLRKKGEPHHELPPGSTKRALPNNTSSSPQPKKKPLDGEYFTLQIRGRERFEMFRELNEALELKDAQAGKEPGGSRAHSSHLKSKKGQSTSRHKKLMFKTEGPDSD
# [3] = measured here: cell number at 24 h, Library stock concentration: 80 uM
# [4] = measured here: cell number at 24 h, Library stock concentration: 400 uM
# [5] = measured here: cell number at 24 h, Library stock concentration: 2 mM
# [6] = measured here: cell number at 24 h, Library stock concentration: 3.33 mM
# [7] = measured here: cell number at 24 h, Library stock concentration: 10 mM
# [8] = measured here: cell number at 48 h, Library stock concentration: 80 uM
# [9] = measured here: cell number at 48 h, Library stock concentration: 400 uM
# [10] = measured here: cell number at 48 h, Library stock concentration: 2 mM
# [11] = measured here: cell number at 48 h, Library stock concentration: 3.33 mM
# [12] = measured here: cell number at 48 h, Library stock concentration: 10 mM
# [13] = Library stock concentration: 80 uM
# [14] = Library stock concentration: 400 uM
# [15] = Library stock concentration: 2 mM
# [16] = Library stock concentration: 3.33 mM
# [17] = Library stock concentration: 10 mM
# [18] = measured here: p53 positive nuclei at 24 h, Library stock concentration: 80 uM
# [19] = measured here: p53 positive nuclei at 24 h, Library stock concentration: 400 uM
# [20] = measured here: p53 positive nuclei at 24 h, Library stock concentration: 2 mM
# [21] = measured here: p53 positive nuclei at 24 h, Library stock concentration: 3.33 mM
# [22] = measured here: p53 positive nuclei at 24 h, Library stock concentration: 10 mM
# [23] = measured here: cell number at 24 h, concentration not given here
# [24] = measured here: cell number at 48 h, concentration not given here
# [25] = measured here: p53 positive nuclei at 24 h, concentration not given here
smiles,measurement,setting,value
CS(=O)(=O)N1CCN(Cc2cc3nc(-c4cccc5[nH]ncc45)nc(N4CCOCC4)c3s2)CC1,"nuclei count, normalised","[1]; measured here: cell number at 24 h, Library stock concentration: 46 uM",89.1%
same,"nuclei count, normalised",[1]; [3],105%
same,"nuclei count, normalised","[1]; measured here: cell number at 24 h, Library stock concentration: 278 uM",97%
same,"nuclei count, normalised",[1]; [4],93.5%
same,"nuclei count, normalised","[1]; measured here: cell number at 24 h, Library stock concentration: 1.67 mM",84.9%
same,"nuclei count, normalised",[1]; [5],94%
same,"nuclei count, normalised",[1]; [6],97.5%
same,"nuclei count, normalised",[1]; [7],66.1% and 64.1%
same,"nuclei count, normalised","[1]; measured here: cell number at 48 h, Library stock concentration: 46 uM",97%
same,"nuclei count, normalised",[1]; [8],109%
same,"nuclei count, normalised","[1]; measured here: cell number at 48 h, Library stock concentration: 278 uM",100%
same,"nuclei count, normalised",[1]; [9],93.5%
same,"nuclei count, normalised","[1]; measured here: cell number at 48 h, Library stock concentration: 1.67 mM",87.3%
same,"nuclei count, normalised",[1]; [10],89.3%
same,"nuclei count, normalised",[1]; [11],101%
same,"nuclei count, normalised",[1]; [12],56.3% and 65.9%
same,"p53-positive nuclei, normalised",[2]; Library stock concentration: 46 uM,-0.00738% (inactive)
same,"p53-positive nuclei, normalised",[2]; [13],-0.168% (inactive)
same,"p53-positive nuclei, normalised",[2]; Library stock concentration: 278 uM,-0.0603% (inactive)
same,"p53-positive nuclei, normalised",[2]; [14],-0.297% (inactive)
same,"p53-positive nuclei, normalised",[2]; Library stock concentration: 1.67 mM,-0.0683% (inactive)
same,"p53-positive nuclei, normalised",[2]; [15],-0.297% (inactive)
same,"p53-positive nuclei, normalised",[2]; [16],-0.619% (inactive)
same,"p53-positive nuclei, normalised",[2]; [17],-0.184% (inactive) and -0.277% (inactive)
same,"p53-positive nuclei, normalised","[2]; measured here: p53 positive nuclei at 24 h, Library stock concentration: 46 uM",-0.0723%
same,"p53-positive nuclei, normalised",[2]; [18],0.26%
same,"p53-positive nuclei, normalised","[2]; measured here: p53 positive nuclei at 24 h, Library stock concentration: 278 uM",-0.0265%
same,"p53-positive nuclei, normalised",[2]; [19],-0.0433%
same,"p53-positive nuclei, normalised","[2]; measured here: p53 positive nuclei at 24 h, Library stock concentration: 1.67 mM",-0.14%
same,"p53-positive nuclei, normalised",[2]; [20],-0.0447%
same,"p53-positive nuclei, normalised",[2]; [21],-0.329%
same,"p53-positive nuclei, normalised",[2]; [22],-0.00819% and -0.118%
CCCCC[C@H](O)/C=C/[C@H]1[C@H](O)CC(=O)[C@@H]1C/C=C\CCCC(=O)Oc1ccc(NC(C)=O)cc1,"nuclei count, normalised",[1]; [23],106%
same,"nuclei count, normalised",[1]; [24],115%
same,"p53-positive nuclei, normalised",[2]; concentration not given here,-0.0787% (inactive)
same,"p53-positive nuclei, normalised",[2]; [25],-0.118%
CCCCCCCCCC(=O)CC(=O)N[C@H]1CCOC1=O,"nuclei count, normalised",[1]; [23],107%
same,"nuclei count, normalised",[1]; [24],108%
same,"p53-positive nuclei, normalised",[2]; concentration not given here,0.0451% (inactive)
same,"p53-positive nuclei, normalised",[2]; [25],-0.0502%
CC1CCNC(=O)c2cc3ccc(C(=O)Nc4nc5ccccc5n4CCCN(C)C)cc3n21 (stereo not drawn),"nuclei count, normalised",[1]; [3],112%
same,"nuclei count, normalised",[1]; [4],107%
same,"nuclei count, normalised",[1]; [5],107%
same,"nuclei count, normalised",[1]; [7],106%
same,"nuclei count, normalised",[1]; [8],115%
same,"nuclei count, normalised",[1]; [9],113%
same,"nuclei count, normalised",[1]; [10],111%
same,"nuclei count, normalised",[1]; [12],119%
same,"p53-positive nuclei, normalised",[2]; [13],-0.131% (inactive)
same,"p53-positive nuclei, normalised",[2]; [14],-0.0944% (inactive)
same,"p53-positive nuclei, normalised",[2]; [15],0.0714% (inactive)
same,"p53-positive nuclei, normalised",[2]; [17],-0.134% (inactive)
same,"p53-positive nuclei, normalised",[2]; [18],-0.0686%
same,"p53-positive nuclei, normalised",[2]; [19],0.0741%
same,"p53-positive nuclei, normalised",[2]; [20],-0.156%
same,"p53-positive nuclei, normalised",[2]; [22],-0.111%
Cn1ncc(NC(=O)CCc2cn3ccccc3n2)n1,"nuclei count, normalised",[1]; [23],84.4%
same,"nuclei count, normalised",[1]; [24],90.1%
same,"p53-positive nuclei, normalised",[2]; concentration not given here,-0.189% (inactive)
same,"p53-positive nuclei, normalised",[2]; [25],-0.142%
O=C(O)c1ccccc1,"nuclei count, normalised",[1]; [6],99.7%
same,"nuclei count, normalised",[1]; [11],99.1%
same,"p53-positive nuclei, normalised",[2]; [16],-0.166% (inactive)
same,"p53-positive nuclei, normalised",[2]; [21],-0.28%
CN(NC(=O)CC(=O)NN(C)C(=S)c1ccccc1)C(=S)c1ccccc1,"nuclei count, normalised","[1]; measured here: cell number at 24 h, Library stock concentration: 500 nM",98.9%
same,"nuclei count, normalised","[1]; measured here: cell number at 24 h, Library stock concentration: 1.5 uM",108%
same,"nuclei count, normalised","[1]; measured here: cell number at 24 h, Library stock concentration: 4.6 uM",110%
same,"nuclei count, normalised","[1]; measured here: cell number at 24 h, Library stock concentration: 13.7 uM",111%
same,"nuclei count, normalised","[1]; measured here: cell number at 24 h, Library stock concentration: 41 uM",94.3%
same,"nuclei count, normalised","[1]; measured here: cell number at 24 h, Library stock concentration: 123 uM",64.8%
same,"nuclei count, normalised","[1]; measured here: cell number at 24 h, Library stock concentration: 370 uM",60.9%
same,"nuclei count, normalised","[1]; measured here: cell number at 24 h, Library stock concentration: 1.111 mM",60.4%
same,"nuclei count, normalised",[1]; [6],51.3%
same,"nuclei count, normalised","[1]; measured here: cell number at 24 h, Library stock concentration: 3.333 mM",54.8%
same,"nuclei count, normalised",[1]; [7],54.4%
same,"nuclei count, normalised","[1]; measured here: cell number at 48 h, Library stock concentration: 500 nM",104%
same,"nuclei count, normalised","[1]; measured here: cell number at 48 h, Library stock concentration: 1.5 uM",107%
same,"nuclei count, normalised","[1]; measured here: cell number at 48 h, Library stock concentration: 4.6 uM",108%
same,"nuclei count, normalised","[1]; measured here: cell number at 48 h, Library stock concentration: 13.7 uM",110%
same,"nuclei count, normalised","[1]; measured here: cell number at 48 h, Library stock concentration: 41 uM",100%
same,"nuclei count, normalised","[1]; measured here: cell number at 48 h, Library stock concentration: 123 uM",63.4%
same,"nuclei count, normalised","[1]; measured here: cell number at 48 h, Library stock concentration: 370 uM",55%
same,"nuclei count, normalised","[1]; measured here: cell number at 48 h, Library stock concentration: 1.111 mM",52.6%
same,"nuclei count, normalised",[1]; [11],44.1%
same,"nuclei count, normalised","[1]; measured here: cell number at 48 h, Library stock concentration: 3.333 mM",48.4%
same,"nuclei count, normalised",[1]; [12],43.1%
same,"p53-positive nuclei, normalised",[2]; Library stock concentration: 500 nM,0.0337% (inactive)
same,"p53-positive nuclei, normalised",[2]; Library stock concentration: 1.5 uM,-0.251% (inactive)
same,"p53-positive nuclei, normalised",[2]; Library stock concentration: 4.6 uM,0.0195% (inactive)
same,"p53-positive nuclei, normalised",[2]; Library stock concentration: 13.7 uM,0.51% (inactive)
same,"p53-positive nuclei, normalised",[2]; Library stock concentration: 41 uM,5.45% (inactive)
same,"p53-positive nuclei, normalised",[2]; Library stock concentration: 123 uM,37% (active)
same,"p53-positive nuclei, normalised",[2]; Library stock concentration: 370 uM,48.3% (active)
same,"p53-positive nuclei, normalised",[2]; Library stock concentration: 1.111 mM,55.8% (active)
same,"p53-positive nuclei, normalised",[2]; [16],56.4% (active)
same,"p53-positive nuclei, normalised",[2]; Library stock concentration: 3.333 mM,64.9% (active)
same,"p53-positive nuclei, normalised",[2]; [17],64.3% (active)
same,"p53-positive nuclei, normalised","[2]; measured here: p53 positive nuclei at 24 h, Library stock concentration: 500 nM",-0.0555%
same,"p53-positive nuclei, normalised","[2]; measured here: p53 positive nuclei at 24 h, Library stock concentration: 1.5 uM",-0.0139%
same,"p53-positive nuclei, normalised","[2]; measured here: p53 positive nuclei at 24 h, Library stock concentration: 4.6 uM",-0.119%
same,"p53-positive nuclei, normalised","[2]; measured here: p53 positive nuclei at 24 h, Library stock concentration: 13.7 uM",1.05%
same,"p53-positive nuclei, normalised","[2]; measured here: p53 positive nuclei at 24 h, Library stock concentration: 41 uM",14.4%
same,"p53-positive nuclei, normalised","[2]; measured here: p53 positive nuclei at 24 h, Library stock concentration: 123 uM",69.4%
same,"p53-positive nuclei, normalised","[2]; measured here: p53 positive nuclei at 24 h, Library stock concentration: 370 uM",85.7%
same,"p53-positive nuclei, normalised","[2]; measured here: p53 positive nuclei at 24 h, Library stock concentration: 1.111 mM",93.5%
same,"p53-positive nuclei, normalised",[2]; [21],80.8%
same,"p53-positive nuclei, normalised","[2]; measured here: p53 positive nuclei at 24 h, Library stock concentration: 3.333 mM",103%
same,"p53-positive nuclei, normalised",[2]; [22],104%
